Compound activity as filed in PubChem.
RXFP1 ag: agonists of human relaxin receptor RXFP1; Q9HBX9; HEK293T-RXFP1 cAMP TR-FRET, 30 min; response scale: percent of porcine relaxin response, buffer zero; Potency, µM (series often up to 57.5 µM), without a hit: at the top dose activation, usual class: activators; 370,000 tested, 0.3% active; note: potency is the fitted concentration of half-maximal effect; % is set by controls: 0 for no effect and ±100 for the full control effect; nearly all actives have a fitted effect of over 60% in size
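Agonist response is measured as cAMP accumulation in an RXFP1-transfected HEK293T line under PDE4 inhibition. Values are scaled between buffer-only and 29 nM porcine relaxin, and EC50s come from standard Hill equation fits.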
KCNH2 WT inh: KCNH2 (human, wildtype) channel inhibition; Q12809; U2OS, BacMam KCNH2, thallium flux FluxOr; stronger effect = lower value; activity change, % at 1.84 µM; 340,000 tested, 0.37% active; AID 720551;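 active = maximum activity change below -70%; inconclusive = maximum activity change between -70% and -50%; inactive = maximum activity change above -50%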; note: % is set by controls: 0 for no effect and ±100 for the full control effect
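U2OS cells were transduced with wild-type KCNH2 virus (2.03 x 10^8 / mL) for 4 h at room temperature, then cultured overnight at 37 C. Thallium flux was read with FluxOr dye. Rate constants were normalized to DMSO controls.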
RXFP1 antag: antagonists of human relaxin receptor RXFP1; HEK293-RXFP1, relaxin-stimulated cAMP HTRF, 30 min; stronger effect = lower value; activity change, negative = inhibition, % at 57.5 µM; 350,000 tested, 0.59% active;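 active = activity change of -60% or lower, but not beyond a set lower limit; inconclusive = change between -60% and -40%, or beyond the set limit; inactive = change above -40%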; note: % is set by controls: 0 for no effect and ±100 for the full control effect
Glioma ERSR ind: ER stress response induction in glioma. U87-MG GRP78 promoter luciferase reporter, 16 h. Potency, µM, for inactives: at the highest dose activation, hits mostly activators. 420,000 tested, 0.02% active. AID 602332; note: potency is the fitted concentration of half-maximal effect; series mostly up to about 76 µM; % of control where 0% means no effect; nearly all actives have a fitted effect of over 35% in size
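Stably transfected U87-MG human glioma cells carrying a GRP78-based luminescent sensor were seeded at 1000 cells/well, pin-dosed with compounds and incubated 16 h. Luciferase reagent was then added, and end-point luminescence was read after 10 min at room temperature.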
KCNH2 3.1 block: inhibitors of human KCNH2 3.1 potassium channel isoform | 340,000 tested, 0.95% active | AID 720553 | activity change, % (tested at about 1.8 µM) | U2OS KCNH2 3.1, thallium flux FluxOr; stronger effect = lower value;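 active = maximum activity change below -70%; inconclusive = maximum activity change from -70% to -50%; inactive = maximum activity change above -50%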;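 note: thallium influx rate constant from kinetic fluorescence after stimulation buffer; % is set by controls: 0 for no effect and ±100 for the full control effect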
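Normalized rate constant (relative to positive and negative DMSO controls) derived from a 2 min kinetic fluorescence read after stimulation; U2OS cells expressing the 3.1 isoform via virus at 1.77 x 10^8 /mL.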
PTHR1 ag: agonists of human PTHR1 parathyroid hormone receptor | Potency, µM (series often up to 115 µM), without a hit: top-dose activation, hits mostly activators | HEK293 GP2 PTHR1 cells, GloSensor cAMP luminescence, 1 h | 410,000 tested, 0.075% active | AID 743266 | Q03431; note: potency is the fitted concentration of half-maximal effect; nearly all actives have a fitted effect of over 55% in size
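HEK-293-derived GP2 cells expressing PTHR1 and a GloSensor cAMP reporter, 3,000/well, plated overnight, given luciferin plus IBMX (each 0.5 mM as added) for 1 h at 37 °C, then compound for 1 h at 37 °C. Luminescence was read after 15 min at room temperature.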
Starred values were filed as active, the others as inactive; i = inactive; u = inconclusive; x = no result shown; ! = not active in a repeat; [ ] = dose if it differs, or a comment. Most compounds without a hit are left out; they make up all but 1.4% or so of the library. Unless noted, calls come from the whole dose curve; as a rule, active = well fitted curve in the direction sought with a large enough effect; inconclusive = small, poorly fitted or top-dose-only effect, or another doubt; inactive = no such curve, though single readings can be large; an effect the other way counts as inactive or inconclusive.

SMILES	RXFP1 ag	KCNH2 WT inh	RXFP1 antag	Glioma ERSR ind	KCNH2 3.1 block	PTHR1 ag
CCN(CC)CCCN(C(=O)c1ccco1)c1nc(-c2ccc(Cl)cc2)cs1	1%	-42	-96*	2%	-80*	i
O=C(CSc1ccc(Cl)cc1)Nc1ccc(N2CCN(C(=O)c3ccc(Cl)cc3)CC2)cc1	0%	-133*	-8	-3%	-89*	u
Cc1ccc(N(CC2=NCCN2)c2cccc(O)c2)cc1	3%	-31	8	-5%	-80*!	-21%
CN(C)S(=O)(=O)Nc1ccccc1F	1%	-6	-18	-3%	-80*	i
CSc1sc(C)cc1/C=N/O	1%	11	-1	-5%	8	-5%
Cc1ccc(NC(=O)CSc2nc3ccccc3c(=O)n2Cc2cccs2)cc1	-1%	15	3	1%	-73*	i
CC(C)Cc1ccc(CN2CCCC(NC(=O)CCCN3CCCC3=O)C2)cc1 (stereo unspecified)	0%	15	-16	-6%	2	-23%
CCC(C(=O)OC)n1c(-c2ccccc2)nc2ccccc2c1=O (stereo unspecified)	-1%	11	2	-3%	-6	u
O=C(Nc1cc2c(cc1Cl)OCCO2)c1ccco1	0%	-7	29	8%	-12	-41%[57.5 µM]
CCOc1cc(C2C3=C(CC(C)(C)CC3=O)N(CCCOC)C3=C2C(=O)CC(C)(C)C3)ccc1O	0%	3	2	-3%	-16	-3%
CCN(CC(=O)NC1CC1)S(=O)(=O)c1ccccc1	1%	-4	-5	-3%	2	i
CCOc1ccc2c(c1)C(c1ccc(C)cc1)=NNC(c1ccc(OC)cc1)=N2	0%	-40	5	1%	-94*	-9%[57.5 µM]
O=C(NCCc1csc(-c2cccnc2)n1)c1ccc(Br)o1	0%	-71*	8	-2%	6	-4%
CCOc1ccc(NC(=O)CSc2nncc(=O)[nH]2)cc1	2%	0	-8	-3%	-1	i
Cc1ccc(Nc2nc(N)nc(CN3CCN(Cc4ccc5c(c4)OCO5)CC3)n2)cc1C	0%	u	-23	0%	-104*	-9%
Cc1nc(SCc2ccc([N+](=O)[O-])cc2)n[nH]1	1%	-2	-73*	3%	-21	u
O=C(Cn1c(=O)n(-c2ccccc2)c(=O)c2ccc(C(=O)NCc3ccc4c(c3)OCO4)cc21)Nc1ccc(F)cc1	15%	x	x	-2%	x	0%
Cn1c(=S)ccc2ccccc21	28%	0	10	-2%	-9	i
Cn1ccc(C(=O)NC(=S)N2CCSCC2)n1	-2%	-5	5	1%	7	-17%
Cc1cccc(N2CCN(C(=O)CN3C(=O)COc4ccc(S(=O)(=O)N5CCCC5)cc43)CC2C)c1 (stereo unspecified)	4%	x	x	-4%	x	-18%
COc1ccc(NC(=O)CCNC(=O)Cn2cnc3sc4c(c3c2=O)CCCC4)c(OC)c1	6%	5	6	-1%	-14	-9%
C/C(=N/NC(=O)c1sc(NS(=O)(=O)c2ccc(C)cc2)nc1C)c1sc(N)nc1C	2%	-2	8	-1%	20	i
O=[N+]([O-])c1ccc(N2CCN(C(=S)NC3CCCCC3)CC2)cc1	2%	-23	-7	-3%	-72*	-42%
COc1ccc(S(=O)(=O)N2CCN(CC(=O)Nc3ccccc3OC)CC2)cc1	2%	1	-17	-2%	-36	-3%
CCCCOc1ccc(C(=O)N/C(=C\c2cccc([N+](=O)[O-])c2)C(=O)OCc2ccco2)cc1	0%	-28	13	1%	-75*	-33%
SMILES	RXFP1 ag	KCNH2 WT inh	RXFP1 antag	Glioma ERSR ind	KCNH2 3.1 block	PTHR1 ag
O=C(NN1C(=O)c2ccccc2NC1c1ccc([N+](=O)[O-])o1)c1ccc([N+](=O)[O-])cc1 (stereo unspecified)	2.8µM*	2	23	u	2	i
CN(CC(=O)Nc1cccc2c1CCCC2)S(=O)(=O)c1ccc(Br)cc1	1%	8	-19	-3%	9	i
CCCCN(C(=O)C1CC(=O)N(c2ccc3c(c2)OCCO3)C1)c1c(N)n(CC(C)C)c(=O)[nH]c1=O (stereo unspecified)	0%	-152*	0	-2%	-192*	u
COC(=O)c1c(NC(=O)Cn2nc(C(F)F)cc2C(F)F)sc(C)c1C	-3%	-11	-1	-3%	-75*	i
CSc1oc(-c2ccccc2)nc1S(=O)(=O)c1ccc(F)cc1	1%	3	-6	-4%	-90*	-1%[57.5 µM]
CCOC(=O)N1CCc2c(sc(NC(=O)CN3CCN(C)CC3)c2C(=O)Nc2ccccc2)C1	4%	u	-1	-4%	-97*	i
COc1ccc(OCC(=O)Nc2ccc3c(c2)nc(CCN2CCC(C)CC2)n3C)cc1	2%	1	-20	-1%	-31	i
CCOc1cccc2cc(C(=O)Nc3ccccc3-c3ccccc3)c(=O)oc12	-4%	-10	x	1%	-7	i
Cc1cc(C)c(-c2csc(NC(=O)/C=C/c3cccs3)n2)c(C)c1	0%	-4	u	3%	-78*	-13%
COc1ccc(N)c2c1C(=O)c1ccccc1C2=O	1%	-10	-19	0%	-98*	-4%
COc1ccc(-c2nc(Cn3c(SCc4cccc(C(F)(F)F)c4)nc4cccnc43)c(C)o2)cc1OC	7%	x	0	-5%	x	-26%
CC1CCC(N2CCN(c3ccc([N+](=O)[O-])cc3)CC2)CC1 (stereo unspecified)	0%	u	-23	-1%	-112*	-21%
CCOC(=O)Cn1c(=O)oc2cc(S(=O)(=O)N3CCN(c4ccccn4)CC3)ccc21	-1%	-7	x	-3%	20	-11%
CCCCCCCCCCCCCCC(O)C[N+](C)(CCO)CCO (stereo unspecified)	x	9	-61*	-8%	-11	i
Cc1[nH]c(=S)[nH]c(=O)c1Cc1c(O)ccc2ccccc12	x	-5	-17	0%	1	-58%
